tim10-1 inh – tim10-1 yeast growth inhibition; AID 463190; actives 2.2% (n = 330,000); inhibition, % at 20 µM; S. cerevisiae tim10-1 ts strain growth, BacTiter-Glo, 24 h;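 active = inhibition of at least 40%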;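 note: mutant grown at 25 °C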
NALP1 inh – inhibitors of NALP1 inflammasome in yeast | actives 0.61% (n = 280,000) | S. cerevisiae NALP1/ASC/caspase-1 growth, X-gal OD620, 72 h | inhibition, % at 10 µM; in the data active = inhibition mostly above about 24%, no sharp cut-off; inactive = mostly below about 32%
V-ATPase pHluor – yeast V-ATPase proton transport regulation by pHLuorin; S. cerevisiae, pHLuorin cytosolic pH fluorescence; actives 0.37% (n = 350,000); response, % at 10 µM; in the data active = response mostly above about 7.3%, no sharp cut-off; inactive = mostly below about 5.4%; note: actives read high
TIM10 inh – TIM10 yeast growth inhibition; S. cerevisiae TIM10 strain growth, BacTiter-Glo luminescence, 24 h; inhibition, % at 10 µM; actives 1.4% (n = 330,000);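 active = inhibition of 40% or more at the single tested concentration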;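 note: wild-type TIM10 isogenic control strain grown at permissive 25 °C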
NALP3 yeast inh – blocks the NALP3 inflammasome reconstituted in yeast; Yeast reconstituted NLRP3/ASC/caspase-1, beta-gal luminescence, 24 h; actives 0.39% (n = 330,000); inhibition, % at 10 µM;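 active = inhibition of 50% or more; inactive = inhibition below 50%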
tim23-1 inh – inhibits growth of tim23-1 mutant yeast | S. cerevisiae tim23-1 growth, BacTiter-Glo luminescence, 24 h | inhibition, % at 20 µM | actives 1.3% (n = 330,000);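 active = growth inhibition of the mutant yeast at or above 50%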;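 note: temperature-sensitive mutant grown at 25 °C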
tim10-1 conf – tim10-1 yeast growth inhibition, confirmed; shares compounds with tim10-1 inh; S. cerevisiae tim10-1 ts strain growth, BacTiter-Glo, 24 h; inhibition, % at 20 µM; actives 56% (n = 7,400);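 active = inhibition of yeast growth at or above a set limit in either of two repeat tests at 20 µM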;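 note: tim10-1 mutant grown at permissive 25 °C to find synthetic lethal compounds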
tim10 confirm – TIM10 yeast growth inhibition, confirmed; shares compounds with TIM10 inh; S. cerevisiae tim10 strain growth, BacTiter-Glo luminescence, 24 h; actives 63% (n = 4,600); inhibition, % at 10 µM;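 active = inhibition of yeast growth at or above a set limit in either of two replicates at 10 µM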; note: this counterscreen used the strain with wild-type TIM10
Of the large screens only hits and unclear results are named; the others gave an inactive call (follow-up assays come after a bar, where shown). This is a sample that favours compounds with a hit; in the whole collection about 4.2% have one here.

CC1CC(=O)N(C)c2cc([N+](=O)[O-])ccc2N1 (centres undefined)	none
O=C(CP(=O)(c1ccccc1)c1ccccc1)N/N=C/c1cc(Br)cc(Br)c1O	none
C#CCOCCOCCOCCNc1nc(N2CCN(C(=O)[C@H](CCCCN)n3cc([C@@H](N)CO)nn3)CC2)nc(N2CCN(C(=O)[C@H](Cc3cc4ccccc4[nH]3)n3cc([C@@H](N)CO)nn3)CC2)n1	none (no result: NALP1 inh, V-ATPase pHluor)
O=C(NCc1ccc2c(c1)OCO2)c1nc(S(=O)(=O)Cc2ccccc2F)ncc1Cl	none
CCc1cccc2c(C(=S)N3CCCC3)c[nH]c12	none
Cc1cccc(Nc2ncnc3ccc(Br)cc23)c1	none
COc1cc(C(=O)Oc2ccc3ccc(O)cc3c2)cc(OC)c1OC	tim10-1 inh 47, TIM10 inh 42 | tim10-1 conf 32 | tim10 confirm 39
CC(C)Cc1nc2oc3c(N4CCN(CCO)CC4)ncnc3c2c2c1CCCC2	tim10-1 inh 52, TIM10 inh 44 | tim10-1 conf 37 | tim10 confirm inactive
C/C(=N\NC(=S)NC(C)C)c1ccc2c(c1)OCCO2	tim10-1 inh 43, TIM10 inh 41 | tim10-1 conf inactive | tim10 confirm inactive
O=C(Nc1ccc(Cl)cc1)[C@@H]1[C@@H]2C(=O)N(c3ccc(Cl)cc3)C(=O)[C@@H]2[C@H]2C=CC=NN21	none
COc1cc(C(=O)N/N=C/c2coc3ccccc3c2=O)cc(OC)c1OC	none
CCOC(=O)N1CCN(c2ncnc3c2oc2nc(C(C)C)c4c(c23)CCC4)CC1	tim10-1 inh 44, TIM10 inh 46 | tim10-1 conf 34 | tim10 confirm 37
CC(C)COC(=O)c1ccc2c(c1O)C(=O)c1ccccc1C2=O	tim10-1 inh 58, TIM10 inh 47 | tim10-1 conf 42 | tim10 confirm 40
N/C(=N\OC(=O)COc1ccc(Cl)cc1Cl)c1cccnc1	none
CCOc1ccc(Cl)cc1S(=O)(=O)N1CCCC1	none
Cc1nn(-c2ccccc2)c2c1C1(C(=O)N(C)c3ccccc31)C(C#N)=C(N)O2 (centres undefined)	tim10-1 inh 67, TIM10 inh 41 | tim10-1 conf 54 | tim10 confirm inactive
CN(C)CCCN(C(=O)c1ccc(Br)s1)c1nc2cc3c(cc2s1)OCCO3	tim10-1 inh 64, TIM10 inh 56 (no result: NALP1 inh) | tim10-1 conf 60 | tim10 confirm 47
Nc1nc(-c2ccc(Br)cc2)cc(C(F)(F)F)n1	none
O=C(Cc1ccc(Nc2nc3ccc(Br)cc3[nH]2)cc1)NCCc1cccs1	none
CCOC(=O)C(=CNc1cc(C)nn1-c1ccc(C)cc1)C(=O)OCC	none
COc1ccccc1NC(=S)N(Cc1ccccc1)Cc1ccccn1	none
Cc1ccc(OC(F)F)c(NC(=O)Nc2cccc(C(F)(F)F)c2)c1	tim10-1 inh 47, TIM10 inh 51 | tim10-1 conf 45 | tim10 confirm 58
O=S(=O)(c1ccccc1)N1CCC(O)(CSc2ccc(Cl)cc2)CC1	tim10-1 inh 44, TIM10 inh 43 | tim10-1 conf 37 | tim10 confirm inactive
CCOC(=O)N1CCC2(CC1)C(C(=O)C13CC4CC(CC(C4)C1)C3)C2(C#N)C#N (centres undefined)	tim10-1 inh 54, TIM10 inh 63 | tim10-1 conf 54 | tim10 confirm 45
CCN(CC)C(=O)CSc1nnc(-c2cc(-c3ccc(Cl)cc3)nc3ccccc23)o1	none
Clc1ccc2c(c1)c1cc(Cl)ccc1n2CN1CCOCC1	tim10-1 inh 63, TIM10 inh 51 | tim10-1 conf 39 | tim10 confirm 59
CC(=O)Oc1ccc(N2C(=O)C3C(C2=O)C2(C)C=CC3(C)O2)cc1 (centres undefined)	tim10-1 inh 56, TIM10 inh 83 (no result: V-ATPase pHluor) | tim10-1 conf 93 | tim10 confirm 87
CC(C)(C)c1ccc(-c2n[nH]c(=S)n2C2CCCC2)cc1	tim10-1 inh 41, TIM10 inh 44 | tim10-1 conf 30 | tim10 confirm 45
COc1ccc(OCC(=O)O/N=C(\N)Cc2ccc(Cl)cc2)cc1	tim10-1 inh 62, TIM10 inh 54 | tim10-1 conf 58 | tim10 confirm inactive
Cc1nc2ccccc2c(=O)n1-c1cccc(NC(=O)c2cccs2)c1	none (no result: NALP1 inh)
O=C(NC1=NCCS1)c1sc2cc(Cl)cc(Cl)c2c1Cl	tim10-1 inh 50, TIM10 inh 45 | tim10-1 conf inactive | tim10 confirm inactive
CC(=O)c1sc(NC(=O)CS(=O)(=O)c2ccccc2)nc1C	none (no result: NALP1 inh)
CCC(CO)Nc1ncnc2c1cnn2-c1ccc(Cl)cc1 (centres undefined)	none
Cc1ccc(NC(=O)CC2SC(=O)N(c3ccccc3)C2=O)cc1 (centres undefined)	tim10-1 inh 49, TIM10 inh 41 | tim10-1 conf 42 | tim10 confirm inactive
Cc1ccc(N2C(=O)CC(Sc3ccccc3C(=O)O)C2=O)cc1C (centres undefined)	tim10-1 inh 42, NALP1 inh 36, TIM10 inh 43 | tim10-1 conf 47 | tim10 confirm 40
COc1ccc(/C(N)=N/OC(=O)c2ccc([N+](=O)[O-])c(C)c2)cc1OC	tim10-1 inh 65, TIM10 inh 49 | tim10-1 conf 71 | tim10 confirm 36
COCCCn1c(SCC(=O)n2c(C)c(C)c3ccccc32)nnc1-c1ccoc1C	tim10-1 inh 44, TIM10 inh 40 | tim10-1 conf 33 | tim10 confirm inactive
CCOc1ccccc1NC(=O)c1ccc2ccccc2c1	none
CCCC(=O)N1CCN(c2ccc(NC(=O)C(C)(C)C)cc2Cl)CC1	none
NNC(=O)c1nnn(-c2nonc2N)c1CN1CCc2ccccc2C1	none
Cc1ccc(OCC(=O)O/N=C(\N)Cc2ccc(Cl)cc2)cc1	tim10-1 inh 59, TIM10 inh 78 | tim10-1 conf 44 | tim10 confirm inactive
Cc1ccc(-c2nnn(CC(=O)N(c3ccccc3)C(C(=O)NCC3CCCO3)c3ccc(F)cc3)n2)o1 (centres undefined)	none
COc1ccc(OCC(=O)O/N=C(\N)Cc2ccc(Cl)cc2Cl)cc1	tim10-1 inh 64, TIM10 inh 50 | tim10-1 conf 63 | tim10 confirm 46
CCOC(=O)CNC(c1ccccc1)c1cc(Br)ccc1NC(=O)CCN1CCOCC1 (centres undefined)	tim10-1 inh 45, NALP1 inh 98, TIM10 inh 55 | tim10-1 conf 40 | tim10 confirm 40
COc1cccc(C(=O)Nc2cc(S(=O)(=O)N3CCCCC3)ccc2OC)c1	none
Cc1ccc(/C=C/C(=O)OCC(=O)NC(C)c2ccccc2)o1 (centres undefined)	none (no result: NALP1 inh)
CCCCN(C)CCNC(=O)c1cc2cc3ccc(OC)cc3nc2o1	tim10-1 inh 49, TIM10 inh 57 | tim10-1 conf 29 | tim10 confirm 46

Source: PubChem
